PubChem BioAssay AID1566 (Sanford-Burnham Center for Chemical Genomics, 2009)
Out of some 290,000 compounds screened, about 1,800 (0.62%) were called active. Rule as the data show it: active = inhibition above about 50%; inactive = the rest. What follows is part of a selection rich in actives, with near analogues and random picks from the rest.

Assay: NOD2 signaling inhibitors, cell-based, luminescence, uHTS, HEK293 (AID 1566)
Settings: HEK293 NOD2/NF-kB luciferase reporter, at 4 µM, hits give high values

| Compound | inhibition |
| --- | --- |
| C[C@H]1O[C@@H](O[C@H]2[C@@H](O)C[C@H](O[C@H]3[C@@H](O)C[C@H](O[C@H]4CC[C@@]5(C)[C@H](CC[C@@H]6[C@@H]5C[C@@H](O)[C@]5(C)[C@@H](C7=CC(=O)OC7)CC[C@]65O)C4)O[C@@H]3C)O[C@@H]2C)C[C@H](O)[C@@H]1O | 77.7% (active) |
| COCc1ccc(CN2CCC(C(=O)Nc3cccc(-c4cscn4)c3)CC2)o1 | 7.2% (inactive) |
| CNC(=O)CSc1nc2[nH]ncc2c(=O)[nH]1 | 10.9% (inactive) |
| Cn1c(=O)c2c(-c3ccc(OC(F)F)cc3)cc(-c3ccccc3)nc2n(C)c1=O | -4.7% (inactive) |
| COc1cc(/C=C/C(=O)O)ccc1OCc1ccccc1C#N | 18% (inactive) |
| Cc1ccccc1-n1c(SC2CCOC2=O)nnc1-c1ccncc1 (centres undefined) | 51.5% (active) |
| CN(Cc1cccnc1)C(=O)c1cc(COc2ccc3c(c2)CCCC3)on1 | -14.6% (inactive) |
| COc1ccccc1NC1=C(C)C(=O)CC1 | 5.8% (inactive) |
| CN1C=CC(=C2C(=O)c3ccccc3C2=O)C=C1 | -99% (inactive) |
| COc1ccccc1NC(=O)CN1CCCCC1 | -4.7% (inactive) |
| CCOCCCNC(=O)C(NC(=O)CNC(C)=O)c1ccc(C)cc1 (centres undefined) | 3.7% (inactive) |
| O=C(c1cccc(S(=O)(=O)N2CCCC2)c1)c1cccc(S(=O)(=O)N2CCCC2)c1 | 32.8% (inactive) |
| CCn1cc(/C=C(\NC(=O)c2ccc(OC)cc2)C(=O)N2CCOCC2)c2ccccc21 | 11.3% (inactive) |
| CCSc1nsc(NC(=O)Nc2cccc(OC)c2)n1 | 17.5% (inactive) |
| COC(=O)CCn1nnc(-c2cccs2)n1 | 6.8% (inactive) |
| O=C(CSc1nn(-c2ccc(F)cc2)c(=S)s1)N1CCN(C(=O)c2ccco2)CC1 | 4.8% (inactive) |
| CCOC(=O)c1c(-c2ccc(C)cc2)csc1NC(=O)CCSc1nnc2ccccn12 | 53.9% (active) |
| CCC(=O)OCn1nnc2ccccc2c1=O | 7.6% (inactive) |
| O=C(Nc1ccc(N2CCCCCC2)cc1)c1ccccc1Cl | -104% (inactive) |
| CCOC(=O)N1CCN(S(=O)(=O)N2CCCC(C(=O)NCCCN3CC(C)CC(C)C3)C2)CC1 (centres undefined) | -13.2% (inactive) |
| Cc1cc(C2=NNC(=NC3CC3)SC2)c(C)n1-c1c(C)n(C)n(-c2ccccc2)c1=O | -1.3% (inactive) |
| O=C(Nc1ccc(N2CCOCC2)cc1)Nc1cnsn1 | -3.9% (inactive) |
| C=CCNC(=O)c1c(Cl)cccc1Cl | 11.9% (inactive) |
| CCOC(=O)N1CCN(C(=O)c2ccccc2NC(=O)c2ccc(C(C)(C)C)cc2)CC1 | 4.9% (inactive) |
